Source: the supplement of paper PMC9492666

What was measured:
HCC1937 = assay: relative cell viability, compound + RSL3, vs DMSO (fraction of DMSO control); higher = less growth inhibition; settings: 72 h
MDA-MB-231 = assay: as above; settings: 72 h
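Note: breast cancer cell viability read out with the CCK-8 kit after co-treatment of each compound with the ferroptosis inducer RSL3.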

Row | SMILES | relative cell viability (HCC1937) | relative cell viability (MDA-MB-231)
1 | CC(C)c1c(C(=O)Nc2ccccc2)c(-c2ccccc2)c(-c2ccc(F)cc2)n1CC[C@@H](O)C[C@@H](O)CC(=O)O [Atorvastatin Calcium] + COC(=O)c1ccc([C@H]2c3[nH]c4ccccc4c3C[C@H](C(=O)OC)N2C(=O)CCl)cc1 [RSL3] | 0.571 | 0.385
2 | O=C(O)/C=C/c1ccc(O)c(O)c1 [Caffeic Acid] + COC(=O)c1ccc([C@H]2c3[nH]c4ccccc4c3C[C@H](C(=O)OC)N2C(=O)CCl)cc1 [RSL3] | 0.623 | 0.426
3 | O=C(NN1CCCCC1)c1nn(-c2ccc(Cl)cc2Cl)c(-c2ccc(C#Cc3ccc(C(F)(F)F)cc3)s2)c1CNS(=O)(=O)N1CCCC1 + COC(=O)c1ccc([C@H]2c3[nH]c4ccccc4c3C[C@H](C(=O)OC)N2C(=O)CCl)cc1 [RSL3] | 0.75 | 0.345
4 | COc1ccc(N(C(=O)Nc2c(C)cccc2C)c2cc(Nc3ccc(N4CCN(C)CC4)cc3)ncn2)c(OC)c1 + COC(=O)c1ccc([C@H]2c3[nH]c4ccccc4c3C[C@H](C(=O)OC)N2C(=O)CCl)cc1 [RSL3] | 0.624 | 0.576
5 | CC(C)Cc1ccc([C@H](C)C(=O)O)cc1 [Dexibuprofen] + COC(=O)c1ccc([C@H]2c3[nH]c4ccccc4c3C[C@H](C(=O)OC)N2C(=O)CCl)cc1 [RSL3] | 1.03 | 0.606
6 | COc1ccc(C(=O)/C=C/c2ccccc2)cc1 [4'-Methoxychalcone] + COC(=O)c1ccc([C@H]2c3[nH]c4ccccc4c3C[C@H](C(=O)OC)N2C(=O)CCl)cc1 [RSL3] | 0.282 | 0.582
